Among the data in PubChem BioAssay (Tox21) are Potency values, retold here.

Unmarked numbers belong to inactive results. Records with an inconclusive call do not appear. The source made the active and inactive calls. Unless noted, calls come from the whole dose curve; as a rule, active = well fitted curve in the direction sought with a large enough effect in the repeat runs; inconclusive = weak or mixed curves; inactive = no such curve, though single readings can be large; an effect the other way counts as inactive or inconclusive.

A short description of assay [1]: Caspase-3/7 induction in HepG2 cells by small molecules, qHTS assay (AID 1346978). Note: nearly all actives have a fitted effect of over 15% in size. A digest of the protocol:
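Caspase-3/7 induction was measured by Caspase-Glo 3/7 luminescence (30 min, room temperature) after a 17 hr compound exposure of wild-type HepG2 cells seeded at 2,000 per well and pre-incubated 5 hr.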
(qHTS replaces the single test concentration by a dilution series.)

A short description of assay [2]: Caspase-3/7 induction in CHO-K1 cells by small molecules, qHTS assay (AID 1346980). Note: nearly all actives have a fitted effect of over 15% in size. A digest of the protocol: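 Luminescent Caspase-Glo 3/7 read (30min, room temperature) quantified apoptosis induction. Cells were wild-type CHO-K1, treated with compound for 17hr at 37 C and 5% CO2.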
A short description of assay [3]: Caspase-3/7 induction in HepG2 cells by small molecules, qHTS cell viability counter screen (AID 1346981). Note: series mostly up to about 92 µM; nearly all actives have a fitted effect of over 30% in size. A digest of the protocol:
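CellTiter-Fluor fluorescence measured viability in the same wells used for Caspase-Glo 3/7. HepG2 (wild type) at 2,000 cells/well were pre-incubated 5 hr, dosed, and given reagent at 16 hr, with 1 hr further at 37C.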

In assay [4] the target is Nuclear receptor subfamily 1 group I member 2 (Homo sapiens) (UniProt O75469). In words: Human pregnane X receptor (PXR) small molecule agonists, qHTS assay (AID 1346982). Note: nearly all actives have a fitted effect of over 35% in size. Note: potency is the fitted concentration of half-maximal effect. A digest of the protocol:
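Agonist mode: luminescence from ONE-Glo after 24 h compound exposure at 37C in HepG2 cells carrying hPXR-responsive CYP3A4 luciferase, plated in charcoal-stripped serum medium 5 h beforehand.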

Assay [5] deals with Acetylcholinesterase (Homo sapiens) (UniProt P22303). Put plainly: Acetylcholinesterase (AChE) small molecule antagonists: colormetric cell-based qHTS assay (AID 1347395; calls by dose curve; note: nearly all actives have a fitted effect of over 30% in size; note: potency is the fitted concentration of half-maximal effect). A digest of the protocol: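 Neuroblastoma line SH-SY5Y supplied the enzyme; cells were preincubated with compound for 30 min at 37 C and 5% CO2. Acetylthiocholine with DTNB was then added for 90 min at 37 C, and thiocholine was measured by colour.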

For assay [6] the target is unchanged. In words: Acetylcholinesterase (AChE) small molecule antagonists: enzyme-based qHTS assay (AID 1347397; calls by dose curve; note: nearly all actives have a fitted effect of over 55% in size; note: potency is the fitted concentration of half-maximal effect). As to conditions: Potency: AChE enzyme activity inhibition. In short, it runs like this:
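Colorimetric DTNB readout of acetylthiocholine hydrolysis, 10 min at room temperature, after 30 min room-temperature exposure of 50 mU/mL recombinant human enzyme to compound; DMSO vehicle control.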

Assay [7] has the same target. In words: Acetylcholinesterase (AChE) small molecule antagonists: fluorescence cell-based qHTS assay (AID 1347398; calls by dose curve; note: nearly all actives have a fitted effect of over 50% in size; note: potency is the fitted concentration of half-maximal effect). Particulars: Potency: AChE activity. In short, it runs like this: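 Cellular AChE activity read as thiocholine from acetylthiocholine hydrolysis, detected by Thiolite Green fluorescence at 490/520 nm after 40 min at room temperature. Compounds were pre-incubated 30 min at 37 C on adherent SH-SY5Y cells.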

The target is the same in assay [8]. In words: Acetylcholinesterase (AChE) small molecule antagonists: enzyme-based qHTS assay with human liver microsomes (AID 1347399; calls by dose curve; note: nearly all actives have a fitted effect of over 60% in size). As to conditions: Potency: qHTS inhibition. In short, it runs like this: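 Recombinant human AChE (50 mU/mL in the enzyme mix) and human liver microsomes (0.25 mg/mL final) were preincubated with compound and NADPH (0.25 mg/mL final) for 30 min at 37 C. Acetylthiocholine/DTNB was then added; thiocholine was read colorimetrically after 10 min at room temperature.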

For assay [9], the target named is Cytochrome P450 2C19 (Homo sapiens) (UniProt P33261). In words: Cytochrome P450 Family 2 Subfamily C Member 19 (CYP2C19) small molecule antagonists: luciferase reporter qHTS assay (AID 1671197). Note: nearly all actives have a fitted effect of over 65% in size. Note: potency is the fitted concentration of half-maximal effect. A digest of the protocol: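 P450-Glo CYP2C19 screening system; proluciferin substrate; DMSO compound stocks; 10 min RT preincubation; NADPH regeneration, 1 h at 37C; luciferin detection reagent, 20 min RT; luminescence as RLU.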
On the technique in general: A reporter such as luciferase makes a cellular process visible.

Assay [10] concerns the target Cytochrome P450 2C9 (Homo sapiens) (UniProt P11712). Put plainly: Cytochrome P450 Family 2 Subfamily C Member 9 (CYP2C9) small molecule antagonists: luciferase reporter qHTS assay (AID 1671198). Note: nearly all actives have a fitted effect of over 50% in size. Note: potency is the fitted concentration of half-maximal effect. A digest of the protocol: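 Enzyme-substrate mix preincubated with compound 10 min at room temperature; reaction started with NADPH regeneration solution, 1 h 37C. Luminescent luciferin product read after 20 min detection reagent.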

In assay [11] the target is Voltage-gated inwardly rectifying potassium channel KCNH2 (Homo sapiens) (UniProt Q12809). Put plainly: Human Ether-a-go-go-Related Gene (hERG) channel small molecule antagonists: fluorescence cell-based qHTS assay (AID 1671200).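 Note: hERG-expressing U2OS cells given a thallium stimulus after FluxOR II dye loading; series mostly up to about 77 µM; nearly all actives have a fitted effect of over 50% in size.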 In short, it runs like this: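 Measured: Tl+ flux via fluorescence (480/540 nm) in hERG-expressing U2OS cells after 1 h dye loading at room temperature.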
On the technique in general: hERG is a cardiac potassium channel; its block is linked to QT prolongation.

The target of assay [12] is Cytochrome P450 3A4 (Homo sapiens) (UniProt P08684). Put plainly: Cytochrome P450 Family 3 Subfamily A Member 4 (CYP3A4) small molecule antagonists: luciferase reporter qHTS assay (AID 1671201). Note: nearly all actives have a fitted effect of over 50% in size. Note: potency is the fitted concentration of half-maximal effect. A digest of the protocol: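 Setup: enzyme-substrate mix, compound pin transfer, 10 min RT. Reaction: NADPH regeneration solution, 1 h RT. Readout: detection reagent stops turnover, luminescence measured after 20 min, expressed in relative luminescence units.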

The target in assay [13] is Cytochrome P450 1A2 (Homo sapiens) (UniProt P05177). In words: Cytochrome P450 Family 1 Subfamily A Member 2 (CYP1A2) small molecule antagonists: luciferase reporter qHTS assay (AID 1671199). Note: nearly all actives have a fitted effect of over 50% in size. Note: potency is the fitted concentration of half-maximal effect. In short, it runs like this:
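Luminescence from luciferin formed by CYP1A2 from a proluciferin substrate, read 20 min after detection reagent. Compound was pre-incubated 10 min with enzyme-substrate, and reaction started with NADPH regeneration solution for 1 h at room temperature; furafylline control.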

Assay [14] concerns the target Cytochrome P450 2D6 (Homo sapiens) (UniProt P10635). Put plainly: Cytochrome P450 Family 2 Subfamily D Member 6 (CYP2D6) small molecule antagonists: luciferase reporter qHTS assay (AID 1671196). Note: nearly all actives have a fitted effect of over 50% in size. Note: potency is the fitted concentration of half-maximal effect. A digest of the protocol: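 CYP2D6 activity was followed as luminescence from its luciferin product after a 1 h NADPH-driven reaction at room temperature. Enzyme-substrate mix and compound were pre-incubated for 10 min, and the signal was read 20 min after adding detection reagent.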

Sequence of Cytochrome P450 2C19 (Homo sapiens) (P33261 whole entry, looked up): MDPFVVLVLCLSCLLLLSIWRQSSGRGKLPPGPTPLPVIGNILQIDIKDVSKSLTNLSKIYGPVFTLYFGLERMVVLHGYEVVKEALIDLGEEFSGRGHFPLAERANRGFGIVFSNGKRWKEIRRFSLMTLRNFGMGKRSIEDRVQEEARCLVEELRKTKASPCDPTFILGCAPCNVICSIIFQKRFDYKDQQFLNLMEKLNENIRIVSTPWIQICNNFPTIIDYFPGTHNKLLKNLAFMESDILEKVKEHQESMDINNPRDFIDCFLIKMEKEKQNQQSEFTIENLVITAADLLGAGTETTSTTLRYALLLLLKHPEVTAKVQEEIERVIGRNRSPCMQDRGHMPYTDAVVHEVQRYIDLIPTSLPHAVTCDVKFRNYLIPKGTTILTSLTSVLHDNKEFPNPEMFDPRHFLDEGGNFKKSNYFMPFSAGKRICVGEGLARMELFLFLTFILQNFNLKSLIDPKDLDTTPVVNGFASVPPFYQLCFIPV
Sequence of Cytochrome P450 3A4 (Homo sapiens) (P08684 whole entry, looked up): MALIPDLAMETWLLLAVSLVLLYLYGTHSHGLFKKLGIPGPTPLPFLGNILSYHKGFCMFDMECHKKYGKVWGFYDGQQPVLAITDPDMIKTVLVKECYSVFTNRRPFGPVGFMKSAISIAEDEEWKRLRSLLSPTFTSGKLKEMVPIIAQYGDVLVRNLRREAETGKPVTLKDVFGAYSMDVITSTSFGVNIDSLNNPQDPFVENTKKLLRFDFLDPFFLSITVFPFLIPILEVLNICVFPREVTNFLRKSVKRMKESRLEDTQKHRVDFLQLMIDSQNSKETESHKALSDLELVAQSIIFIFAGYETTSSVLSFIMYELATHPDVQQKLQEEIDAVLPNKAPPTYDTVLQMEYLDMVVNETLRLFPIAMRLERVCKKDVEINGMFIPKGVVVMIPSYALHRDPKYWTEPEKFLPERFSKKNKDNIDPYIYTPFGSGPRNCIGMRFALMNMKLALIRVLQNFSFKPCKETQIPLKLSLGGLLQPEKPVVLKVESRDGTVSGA
Sequence of Nuclear receptor subfamily 1 group I member 2 (Homo sapiens) (O75469 whole entry, looked up): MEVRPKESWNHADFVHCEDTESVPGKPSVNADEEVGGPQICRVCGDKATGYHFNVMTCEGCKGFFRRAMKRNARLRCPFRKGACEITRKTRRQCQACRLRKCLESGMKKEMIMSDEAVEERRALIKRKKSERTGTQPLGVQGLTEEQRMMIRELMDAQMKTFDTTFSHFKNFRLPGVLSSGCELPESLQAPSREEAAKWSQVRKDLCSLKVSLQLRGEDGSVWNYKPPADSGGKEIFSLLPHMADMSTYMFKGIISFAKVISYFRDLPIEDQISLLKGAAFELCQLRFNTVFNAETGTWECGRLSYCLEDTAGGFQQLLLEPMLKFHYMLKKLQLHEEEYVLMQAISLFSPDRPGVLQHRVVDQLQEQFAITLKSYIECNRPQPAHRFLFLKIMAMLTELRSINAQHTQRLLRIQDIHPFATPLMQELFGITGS
Sequence of Acetylcholinesterase (Homo sapiens) (P22303 whole entry, looked up): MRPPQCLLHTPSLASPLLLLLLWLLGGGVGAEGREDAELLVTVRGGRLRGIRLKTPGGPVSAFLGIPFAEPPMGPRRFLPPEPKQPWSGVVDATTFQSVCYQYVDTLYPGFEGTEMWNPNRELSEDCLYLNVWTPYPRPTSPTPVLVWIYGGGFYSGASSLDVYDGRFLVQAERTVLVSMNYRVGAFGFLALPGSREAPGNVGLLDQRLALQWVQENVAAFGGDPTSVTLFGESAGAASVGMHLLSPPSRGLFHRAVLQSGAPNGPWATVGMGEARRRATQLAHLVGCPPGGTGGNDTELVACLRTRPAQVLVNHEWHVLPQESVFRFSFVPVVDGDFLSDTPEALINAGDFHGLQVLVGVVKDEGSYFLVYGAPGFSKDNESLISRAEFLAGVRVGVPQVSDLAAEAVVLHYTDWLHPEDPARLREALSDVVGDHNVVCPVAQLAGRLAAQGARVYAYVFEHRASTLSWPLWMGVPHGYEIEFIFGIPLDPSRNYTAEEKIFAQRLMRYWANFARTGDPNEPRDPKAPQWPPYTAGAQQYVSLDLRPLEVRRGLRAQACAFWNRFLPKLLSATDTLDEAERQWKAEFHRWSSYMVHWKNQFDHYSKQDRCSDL
Sequence of Cytochrome P450 1A2 (Homo sapiens) (P05177 whole entry, looked up): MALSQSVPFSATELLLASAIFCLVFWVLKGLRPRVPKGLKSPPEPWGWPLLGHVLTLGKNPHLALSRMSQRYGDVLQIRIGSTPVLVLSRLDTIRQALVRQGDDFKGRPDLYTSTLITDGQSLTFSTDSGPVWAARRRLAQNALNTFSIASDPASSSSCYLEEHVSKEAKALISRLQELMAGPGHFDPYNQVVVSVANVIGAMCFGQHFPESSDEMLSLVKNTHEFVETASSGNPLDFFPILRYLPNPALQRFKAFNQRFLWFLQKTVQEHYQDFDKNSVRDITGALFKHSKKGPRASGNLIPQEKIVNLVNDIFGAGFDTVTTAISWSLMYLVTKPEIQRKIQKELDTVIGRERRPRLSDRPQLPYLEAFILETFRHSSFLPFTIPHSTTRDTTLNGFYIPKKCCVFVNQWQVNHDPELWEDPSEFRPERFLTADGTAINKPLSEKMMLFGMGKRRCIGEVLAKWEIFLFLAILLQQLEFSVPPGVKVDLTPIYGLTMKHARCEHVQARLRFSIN
Sequence of Cytochrome P450 2C9 (Homo sapiens) (P11712 whole entry, looked up): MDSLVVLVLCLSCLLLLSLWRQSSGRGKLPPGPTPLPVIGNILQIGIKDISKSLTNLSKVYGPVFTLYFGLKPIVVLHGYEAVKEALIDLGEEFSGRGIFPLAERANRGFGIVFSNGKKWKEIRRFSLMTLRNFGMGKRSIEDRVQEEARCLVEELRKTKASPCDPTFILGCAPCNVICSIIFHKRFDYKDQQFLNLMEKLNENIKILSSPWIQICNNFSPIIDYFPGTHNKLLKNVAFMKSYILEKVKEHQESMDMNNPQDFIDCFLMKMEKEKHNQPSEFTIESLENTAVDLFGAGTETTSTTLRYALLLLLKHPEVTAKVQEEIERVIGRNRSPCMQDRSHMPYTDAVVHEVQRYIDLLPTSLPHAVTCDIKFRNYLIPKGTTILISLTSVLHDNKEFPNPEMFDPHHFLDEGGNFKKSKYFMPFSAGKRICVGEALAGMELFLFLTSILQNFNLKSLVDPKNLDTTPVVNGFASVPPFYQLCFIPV
Sequence of Cytochrome P450 2D6 (Homo sapiens) (P10635 whole entry, looked up): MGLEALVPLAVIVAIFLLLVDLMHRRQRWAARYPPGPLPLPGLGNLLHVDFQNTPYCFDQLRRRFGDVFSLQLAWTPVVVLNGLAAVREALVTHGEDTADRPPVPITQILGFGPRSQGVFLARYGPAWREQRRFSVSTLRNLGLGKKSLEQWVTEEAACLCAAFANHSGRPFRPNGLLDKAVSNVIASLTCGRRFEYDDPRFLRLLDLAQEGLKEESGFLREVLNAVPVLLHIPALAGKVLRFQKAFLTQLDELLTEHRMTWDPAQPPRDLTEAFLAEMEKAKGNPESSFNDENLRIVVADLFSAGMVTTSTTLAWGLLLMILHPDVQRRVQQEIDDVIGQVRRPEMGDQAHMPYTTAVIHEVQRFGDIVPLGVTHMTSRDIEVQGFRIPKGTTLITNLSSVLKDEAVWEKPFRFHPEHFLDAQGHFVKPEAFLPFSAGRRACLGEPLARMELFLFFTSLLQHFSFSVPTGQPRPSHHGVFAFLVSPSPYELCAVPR
Sequence of Voltage-gated inwardly rectifying potassium channel KCNH2 (Homo sapiens) (Q12809 whole entry, looked up): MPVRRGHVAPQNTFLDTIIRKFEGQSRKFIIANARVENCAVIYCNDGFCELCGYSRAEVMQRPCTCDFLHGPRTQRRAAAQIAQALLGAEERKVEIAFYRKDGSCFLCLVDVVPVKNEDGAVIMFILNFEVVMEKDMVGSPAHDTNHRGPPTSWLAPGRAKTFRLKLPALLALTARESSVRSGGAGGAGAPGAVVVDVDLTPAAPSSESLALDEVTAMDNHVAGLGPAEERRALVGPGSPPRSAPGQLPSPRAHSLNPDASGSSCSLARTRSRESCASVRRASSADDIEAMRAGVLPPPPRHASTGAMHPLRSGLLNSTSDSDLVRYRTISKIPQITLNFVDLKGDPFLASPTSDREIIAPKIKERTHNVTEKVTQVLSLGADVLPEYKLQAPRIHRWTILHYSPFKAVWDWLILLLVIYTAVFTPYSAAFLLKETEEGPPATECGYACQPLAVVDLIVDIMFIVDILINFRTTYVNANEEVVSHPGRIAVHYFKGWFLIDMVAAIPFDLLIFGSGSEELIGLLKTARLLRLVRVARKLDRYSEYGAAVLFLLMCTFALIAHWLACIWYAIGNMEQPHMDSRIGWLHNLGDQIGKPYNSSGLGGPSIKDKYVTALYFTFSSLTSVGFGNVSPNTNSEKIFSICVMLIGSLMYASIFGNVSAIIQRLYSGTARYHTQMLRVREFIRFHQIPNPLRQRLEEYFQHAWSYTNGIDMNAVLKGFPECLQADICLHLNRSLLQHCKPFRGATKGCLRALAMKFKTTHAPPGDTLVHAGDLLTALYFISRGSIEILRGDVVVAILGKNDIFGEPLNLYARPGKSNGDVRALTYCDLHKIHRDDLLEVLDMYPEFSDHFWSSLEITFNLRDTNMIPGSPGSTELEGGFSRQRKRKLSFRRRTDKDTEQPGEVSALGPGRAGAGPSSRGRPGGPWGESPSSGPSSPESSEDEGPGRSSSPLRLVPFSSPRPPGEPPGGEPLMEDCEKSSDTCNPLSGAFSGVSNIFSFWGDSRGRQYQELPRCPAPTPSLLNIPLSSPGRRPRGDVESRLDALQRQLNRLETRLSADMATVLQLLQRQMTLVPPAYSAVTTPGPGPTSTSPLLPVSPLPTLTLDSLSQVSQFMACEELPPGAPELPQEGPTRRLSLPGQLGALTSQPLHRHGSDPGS

For the compound `CC(C)=CC1C(C(=O)OC(C#N)c2cccc(Oc3ccccc3)c2)C1(C)C` (configuration not stated), the Potency result in assay [1], in assay [2], in [3], in assay [5], in [6] and in [7] was “inactive” each time. The Potency entry in assay [8], in assay [11] and in [12] was “inactive” each time. Further, the Potency in assay [4] was 17.2 µM (active); in assay [9], 31.7 µM (active); in [10], 10 µM (active).

As for `O=[N+]([O-])c1ccc(Cl)c(Cl)c1Cl`, the Potency entry in assay [1], in assay [2], in assay [3], in assay [4], in assay [5] and in [6] was “inactive” each time. Also, the Potency entry in [7], in assay [8], in assay [10], in assay [11] and in assay [12] was “inactive” throughout. Also, the figures for the Potency in assay [9] and in assay [13] were 55.6 µM (active) and 8.8 µM (active), respectively.

As to `CCOP(=O)(Sc1ccccc1)Sc1ccccc1`, the Potency result in [1], in [2], in assay [3], in assay [11] and in assay [12] was “inactive” each time. The Potency is 34.4 µM (active) in [4]; 3.99 µM (active) in assay [5]; 17.8 µM (active) in assay [6]; 0.894 µM (active) in assay [7]; 56.4 µM (active) in [14]; 28.3 µM (active) in assay [10]. Besides, in assay [13], the Potency is 10 µM (active).

In the case of `CC(C)[C@@H](Nc1ccc(C(F)(F)F)cc1Cl)C(=O)OC(C#N)c1cccc(Oc2ccccc2)c1` (some centres not stated), the Potency entry in [1], in assay [2], in assay [3], in assay [5], in assay [7] and in assay [8] was “inactive” throughout. For the same compound, the Potency result in assay [14] and in assay [11] was “inactive” throughout. In addition, the Potency in assay [4] was 7.42 µM (active); in [9] it was 10.8 µM (active); in assay [10] it was 6.09 µM (active).

On to `N#Cc1ccc(N(CC(N)=O)CC(F)(F)F)cc1C(F)(F)F`, for which the Potency result in assay [1], in assay [2], in assay [3], in assay [4], in assay [5] and in [6] was “inactive” each time. Also, the Potency entry in [7], in assay [8] and in assay [11] was “inactive” in each case. Further, the figures for the Potency in assay [14] and in assay [10] were 31.7 µM (active) and 35.6 µM (active), respectively.

Take `C[C@]12Cc3cn[nH]c3C[C@@H]1CC[C@@H]1[C@@H]2CC[C@@]2(C)[C@H]1CC[C@]2(C)O`: the Potency entry in [1], in assay [2], in assay [3], in assay [5], in [6] and in [7] was “inactive” each time. For the same compound, the Potency entry in assay [8], in assay [13] and in assay [11] was “inactive” in each case. Also, the Potency is 9.44 µM (active) in assay [4], 0.776 µM (active) in [9] and 0.977 µM (active) in assay [10].

On to `Cc1c([N+](=O)[O-])c(C)c([N+](=O)[O-])c(C(C)(C)C)c1[N+](=O)[O-]`, for which the Potency result in [1], in assay [2], in [3], in assay [5], in assay [6] and in assay [7] was “inactive” each time. In addition, the Potency entry in [8], in assay [14], in [10] and in assay [12] was “inactive” in each case. Moreover, the Potency in assay [4] is 48.6 µM (active).

Consider `ClSC(Cl)(Cl)Cl`, for which the Potency result in [1], in assay [2], in assay [3], in assay [4], in assay [5] and in [7] was “inactive” in each case. In addition, the Potency result in assay [8], in assay [9], in assay [11] and in [12] was “inactive” each time. Also, the Potency in assay [14] is 10.1 µM (active); in assay [10] it was 31.8 µM (active).

In the case of `COP(=S)(OC)Oc1ccc([N+](=O)[O-])c(C)c1`, the Potency entry in [1], in assay [2], in assay [3], in assay [4], in [6] and in assay [8] was “inactive” in each case. Also, in [11], the Potency entry was “inactive”. Further, the Potency in assay [5] is 35.6 µM (active); in [7], 50.2 µM (active); in assay [9] it was 0.399 µM (active); in assay [10] it was 7.1 µM (active); in assay [13] it was 1.12 µM (active); in [12], 7.1 µM (active).
